Screening data (PubChem BioAssay)
Compounds with a hit are over-represented: about 8% of the library has one in this group of screens.
FMDV antiviral: antivirals against foot and mouth disease virus. FMDV antiviral cell-based qHTS. Potency, µM (doses to about 57.9 µM), for inactives: at the top dose activity change, negative = inhibition, most hits filed as inhibitors. 410,000 compounds, 1.2% hits; calls by dose curve; tested in HEK293T cells; note: read-out not given here; potency is the fitted concentration of half-maximal effect; % is set by controls: 0 for no effect and ±100 for the full control effect; nearly all actives have a fitted effect of over 45% in size
HCV inh: blocks hepatitis C virus; AID 651820; Huh7.5.1 HCVcc-Cre infection, luciferase reporter, 44 h; 340,000 compounds, 3.4% hits; Potency, µM (titrated, usually from 41.8 µM), for the others: at the top dose activity change, negative = inhibition, hits mostly inhibitors; active = well fitted inhibition curve with a large enough effect; inconclusive = small, poorly fitted or top-dose-only effect, or another doubt; inactive = no such curve, though single readings can be large or run the other way; note: potency is the fitted concentration of half-maximal effect; % is set by controls: 0 for no effect and ±100 for the full control effect
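Cells (1,000/well) were plated 4 h before compound, then infected with HCVcc-Cre virus (~0.5 moi). After 44 h further culture, infection was read as luciferase luminescence following a 15 min substrate incubation at room temperature.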
LASV entry inh: blocks Lassa virus binding to or entry into cells | Lassa virus pseudotype entry inhibition, cell reporter | Potency, µM (top dose mostly 37.9 µM), for the others: at the top dose activity change, negative = inhibition, hits mostly inhibitors | 300,000 compounds, 1.2% hits | AID 540256; calls by dose curve; tested in HEK293 cells; note: potency is the fitted concentration of half-maximal effect; % is set by controls: 0 for no effect and ±100 for the full control effect; nearly all actives have a fitted effect of over 50% in size
HCMV inh: inhibitors of human cytomegalovirus. HFF cells, HCMV-luciferase reporter, 72 h; stronger effect = lower value. activity change, negative = inhibition, % at 57.5 µM. 410,000 compounds, 4.5% hits; in the data active = activity change below about -60%; inconclusive = no clear call, values can overlap the other calls; inactive = above about -39%; note: % is set by controls: 0 for no effect and ±100 for the full control effect
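After 16 h attachment at 37C, HFF cells received test compound and HCMV-luciferase (1 PFU/cell); reporter luminescence read 72 h later, data normalized against buffer-only and known inhibitor Salinomycin.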
Marburg entry inh: inhibitors of Marburg virus binding or cell entry | 300,000 compounds, 1.8% hits | AID 540276 | Potency, µM (series often up to 37.8 µM), for inactives: at the highest dose activity change, negative = inhibition, usual class: inhibitors | Marburg virus pseudotyped entry inhibition, cell reporter; calls by dose curve; tested in HEK293 cells; note: potency is the fitted concentration of half-maximal effect; % is set by controls: 0 for no effect and ±100 for the full control effect
SARS PLP yeast: blocks SARS-CoV papain-like protease in a yeast assay | S. cerevisiae expressing SARS-CoV PLpro, growth rescue | Potency, µM (highest dose often 32.9 µM), inactives show top-dose activity, positive = growth rescue, actives largely listed as activators | 330,000 compounds, 0.19% hits | AID 485353; calls by dose curve; note: potency is the fitted concentration of half-maximal effect; 0% is about no effect; nearly all actives have a fitted effect of over 55% in size
Starred values were filed as active, the others as inactive; ? = inconclusive; nt = no result given; [ ] = another dose, or the depositor's remark.

SMILES	FMDV antiviral	HCV inh	LASV entry inh	HCMV inh	Marburg entry inh	SARS PLP yeast
COc1ccc(NC(=O)CN(c2ccccc2OC)S(=O)(=O)c2cccs2)cc1Cl	-17.5%	?	-28.1%	-7.1	?	2.1%
O=C(Nc1ccc(S(=O)(=O)N(Cc2ccccc2)c2ccccc2)cc1)c1ccc(F)cc1	-11.4%	nt	?	4.4	-3.9%[46.1 µM]	nt
Cc1ccc(C(=O)c2ccc(C)cc2)cc1	23.7%	-7.4%	10.0%[46.1 µM]	5.2	-1.1%[46.1 µM]	-4.8%
CCn1c2ccccc2c2cc(NC(=O)c3ccco3)ccc21	nt	3.16µM*	?	-69.3*	-13.8%	-8.6%
CCN1CCCC1CNC(=O)C1CCN(Cc2nc(-c3cccc(Br)c3)oc2C)CC1 (stereo not given)	-19.5%	2.51µM*	11.2µM*	nt	3.55µM*	-11.6%
COc1cccc2c(SCC(=O)N/N=C/c3ccc(O)cc3O)cc(C)nc12	?	?	?	58.9	?	?
O=C(c1ccco1)N1CCN(c2ncnc3sc4c(c23)CCC4)CC1	?	?	-7.8%	-66.7*	-5.4%	-3.5%
CC(C)c1ccccc1-n1c(SCC(=O)N2CCc3ccccc3C2)nc2ccccc2c1=O	?	10µM*	?	-95.2*	?	27.8%
N#C/C(=C\c1coc2ccccc2c1=O)C(N)=S	4.5%	?	1.3%	22.6	11.9%[46.1 µM]	2.0%
CCCCCCCc1cc2ccccc2c2c(C(C)=O)c(-c3ccccc3)c(C(=O)OC)n12	nt	nt	?	nt	-16.1%[14.2 µM]	nt
CCN(CC)c1ccc(/C=C(\C#N)c2ccccn2)cc1	-44.1%	14.1µM*	5.8µM*	nt	?	-60.8%
COc1ccc(/C=C(\C#N)C(=O)OCC(=O)NCc2ccccc2Cl)cc1	9.7%	-0.4%	10.1%	-28.1	9.7%[46.1 µM]	0.6%
CCC1CN(CC(=O)NC(C)c2cn(C)nc2C)Cc2cc(OC)ccc2O1 (stereo not given)	-8.4%	nt	nt	nt	nt	nt
COc1ccc2c(c1)-c1nc(/N=C/c3ccc(O)c(OC)c3)sc1CC2	1.8%	11.2µM*	5.5%	nt	?	-50.8%
CCOC(=O)c1c(C)oc2ncnc(Nc3ccc(F)cc3Cl)c12	5.7%	nt	0.1%[46.1 µM]	8.4	nt	nt
CCN(CC)CCNC(=O)c1nn(C)c2c1CS(=O)(=O)c1ccccc1-2	-6.9%	nt	3.9%[46.1 µM]	-0.9	nt	nt
Cc1cccc2cc(CN(C(=O)c3ccc(C(F)(F)F)cc3)C3CC3)c(N3CCC(O)CC3)nc12	-10.9%	nt	nt	nt	nt	nt
COc1ccccc1NC(=O)CSc1nc2ccccc2c(=O)n1CCC(=O)NC1CCCCC1	-12.7%	nt	-0.2%[46.1 µM]	10.9	nt	nt
O=C(Nc1nccs1)C12CC3CC(C1)CC(C(=O)Nc1nccs1)(C3)C2	25.1µM*	?	-18.4%	3.4	?	5.1%
Cc1cccc(-c2nc(CN3CCCC(C(=O)NC4CCCCC4)C3)c(C)o2)c1 (stereo not given)	?	31.6µM*	-17.5%	-21.4	?	4.5%
Cc1ccc(S(=O)(=O)C2(S(=O)(=O)c3ccc(C)cc3)CC2)cc1	?	2.3%	?	-23.6	11.2µM*	-7.8%
O=C(O)C[C@H](C(=O)OCCOc1ccccc1)N1CCOCC1	nt	nt	nt	nt	0.1%	nt
O=C(COc1ccc(Br)cc1CNC1CCCCC1)NCCc1ccccc1	-21.8%	?	?	-11.5	11.2µM*	1.0%
CN1OC(C)(CC(=O)NCc2nccs2)N=C1c1cccc(Br)c1 (stereo not given)	nt	nt	nt	-11.5	nt	nt
O=C(c1ccco1)N1CCN(c2ncnc3c2[nH]c2ccc(Br)cc23)CC1	?	11.2µM*	?	?	?	?
SMILES	FMDV antiviral	HCV inh	LASV entry inh	HCMV inh	Marburg entry inh	SARS PLP yeast
CCOC(=O)NN=C1C[C@@H](O)[C@@H](O)[C@@H]2[C@H]3C(=O)N(Cc4ccc5c(c4)OCO5)C(=O)[C@@H]3CC[C@H]12	nt	nt	nt	nt	-22.0%[14.2 µM]	nt
COC(=O)[C@@H]1[C@H](CCc2ccccc2)NC(=O)N(Cc2ccccc2)[C@H]1C	nt	nt	?	nt	-24.5%[14.2 µM]	nt
CC(C(=O)N(C)C1CCS(=O)(=O)C1)N1C(=O)/C(=C/c2ccco2)SC1=S (stereo not given)	-12.3%	-21.5%	nt	-93.1*	nt	9.3%
COc1cc(/C=N/N2CCOCC2)ccc1OCc1ccccc1	0.0%	-19.3%	-3.5%	-105.5*	?	-6.0%
Clc1nc(-c2ccccc2)c2ccccc2n1	-12.6%	5.3%	1.7%[46.1 µM]	39.5	-3.4%[46.1 µM]	6.8%
COc1ccc([C@]23Cc4cc(C#N)ccc4C(O2)c2c(c4ccc(OC)cc4oc2=O)O3)cc1	nt	nt	nt	nt	?	-1.6%[6.58 µM]
COC(=O)c1sc2nc(C)nc(SCC(=O)Nc3sccc3C(N)=O)c2c1C	?	11.2µM*	nt	?	nt	1.0%
O=C1CN=C(c2ccccc2)c2oc3ccc(Br)cc3c2N1	-12.6%	6.7%	12.5%	-0.3	-8.3%	-1.6%
O=C1CC(c2ccc(Cl)cc2)Sc2nc(-c3ccc(F)cc3)nn21 (stereo not given)	-19.2%	nt	-3.5%[46.1 µM]	13.2	0.2%[46.1 µM]	nt
O=C(c1ccc(Nc2nc3ccccc3n3nnnc23)cc1)N1CCN(c2ccc(F)cc2)CC1	-7.6%	nt	-11.2%[46.1 µM]	-10.6	28.7%[46.1 µM]	nt
O=C(/C=C/c1ccccc1)NCCCNC(=O)/C=C/c1ccccc1	5.1%	12.1%	12.7%	-16.6	-1.2%[46.1 µM]	0.4%
CCOc1cc(/C=N/Nc2nc(-c3cccc(S(=O)(=O)N4CCCC4)c3)cs2)ccc1O	?	10µM*	?	?	?	11.2%
O=C(Nc1c2c(nc3ccccc13)CCCC2)c1cccc([N+](=O)[O-])c1	-19.5%	?	?	-64.2*	-9.0%	-4.2%
Cc1cccc(N2CCN(Cc3nc(-c4cccc(Cl)c4)oc3C)CC2)n1	-0.8%	?	-21.3%	0.0	7.08µM*	0.4%
NS(=O)(=O)c1ccc(CNC(=O)/C=C/c2cccc(Cl)c2)cc1	-16.8%	1.6%	1.0%	5.3	26.6%	20.7%
